An excerpt weighted towards active compounds, which were near 7.4% of everything screened.
HEK293 tox – cytotoxic compounds in HEK 293 cells | HEK 293 viability, ATP luminescence (CellTiter-Glo), 48-72 h | Potency, µM (doses to about 115 µM), inactives show at the top dose activity change, negative = cytotoxicity, hits mostly inhibitors | 6.6% of 94,000 active | AID 1345083; also: nearly all actives have a fitted effect of over 60% in size
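250 HEK 293 cells/well; compound by pintool; incubated 48 or 72 hr at 37 degree Celsius; CellTiter-Glo added, 10 min RT, luminescence imaged.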
FLuc inh – Photinus pyralis luciferase inhibition. P08659. purified P. pyralis luciferase, luminescence, biochemical. Potency, µM (highest dose often 115 µM), most hits filed as inhibitors. 2.5% of 76,000 active; also: nearly all actives have a fitted effect of over 65% in size
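Biochemical qHTS: compound (6-point titration) added to 10uM D-luciferin plus 10uM ATP in Tris acetate pH 7.5 buffer with Mg, Tween-20 and BSA, then purified enzyme at 10nM; light output imaged.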
HEK293 viab – cell viability loss counter-screen; HEK-293-SNCA-luc viability, GF-AFC fluorescence, 24 h; Potency, µM (highest dose often 57.1 µM), for inactives: at the highest dose activity change, negative = cytotoxicity, hits mostly cytotoxic; 0.12% of 150,000 active;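 also: 0% = DMSO-treated cells and -100% = medium-only wells without cells; nearly all actives have a fitted effect of over 30% in size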
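Cytotoxicity counterscreen: after 24 h compound treatment of genome-edited SNCA-luciferase HEK-293 cells, live-cell protease substrate GF-AFC read by fluorescence after 30 min; activity scaled between DMSO (0%) and medium-only (-100%), curves Hill-fitted.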
3T3 cytotox – NIH 3T3 cell cytotoxicity; NIH 3T3 viability, CellTiter-Glo ATP luminescence, 48-72 h; Potency, µM (top dose mostly 96.7 µM), for the others: at the highest dose activity change, negative = cytotoxicity, most hits filed as inhibitors; 4.3% of 94,000 active; AID 1345082; also: nearly all actives have a fitted effect of over 55% in size
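NIH 3T3 cells at 400 cells/well received 23 nL of compound by pintool and were incubated 48 or 72 h at 37 °C. Viability was read as ATP-coupled CellTiter-Glo luminescence.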
SNCA expr inhib – SNCA gene expression inhibition; HEK-293 SNCA-luciferase knock-in, luminescence, 24 h; 0.17% of 140,000 active; AID 1671194; Potency, µM (doses to about 57.2 µM), for inactives: at the top dose activity change, negative = inhibition, actives largely listed as inhibitors;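 also: plate controls were DMSO cells for no effect and cell-free wells for full effect; nearly all actives have a fitted effect of over 45% in size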
hNpr1 antagonist – human Npr1 receptor antagonism; 1.6% of 76,000 active; P16066; Potency, µM (doses to about 46.3 µM), for the others: at the top dose activity change, negative = inhibition, actives largely listed as inhibitors; AID 1347048; HEK293 hNpr1 GloSensor cGMP, ANP-stimulated luminescence; calls by dose curve; also: nearly all actives have a fitted effect of over 60% in size
Target sequence (P16066 whole entry, looked up): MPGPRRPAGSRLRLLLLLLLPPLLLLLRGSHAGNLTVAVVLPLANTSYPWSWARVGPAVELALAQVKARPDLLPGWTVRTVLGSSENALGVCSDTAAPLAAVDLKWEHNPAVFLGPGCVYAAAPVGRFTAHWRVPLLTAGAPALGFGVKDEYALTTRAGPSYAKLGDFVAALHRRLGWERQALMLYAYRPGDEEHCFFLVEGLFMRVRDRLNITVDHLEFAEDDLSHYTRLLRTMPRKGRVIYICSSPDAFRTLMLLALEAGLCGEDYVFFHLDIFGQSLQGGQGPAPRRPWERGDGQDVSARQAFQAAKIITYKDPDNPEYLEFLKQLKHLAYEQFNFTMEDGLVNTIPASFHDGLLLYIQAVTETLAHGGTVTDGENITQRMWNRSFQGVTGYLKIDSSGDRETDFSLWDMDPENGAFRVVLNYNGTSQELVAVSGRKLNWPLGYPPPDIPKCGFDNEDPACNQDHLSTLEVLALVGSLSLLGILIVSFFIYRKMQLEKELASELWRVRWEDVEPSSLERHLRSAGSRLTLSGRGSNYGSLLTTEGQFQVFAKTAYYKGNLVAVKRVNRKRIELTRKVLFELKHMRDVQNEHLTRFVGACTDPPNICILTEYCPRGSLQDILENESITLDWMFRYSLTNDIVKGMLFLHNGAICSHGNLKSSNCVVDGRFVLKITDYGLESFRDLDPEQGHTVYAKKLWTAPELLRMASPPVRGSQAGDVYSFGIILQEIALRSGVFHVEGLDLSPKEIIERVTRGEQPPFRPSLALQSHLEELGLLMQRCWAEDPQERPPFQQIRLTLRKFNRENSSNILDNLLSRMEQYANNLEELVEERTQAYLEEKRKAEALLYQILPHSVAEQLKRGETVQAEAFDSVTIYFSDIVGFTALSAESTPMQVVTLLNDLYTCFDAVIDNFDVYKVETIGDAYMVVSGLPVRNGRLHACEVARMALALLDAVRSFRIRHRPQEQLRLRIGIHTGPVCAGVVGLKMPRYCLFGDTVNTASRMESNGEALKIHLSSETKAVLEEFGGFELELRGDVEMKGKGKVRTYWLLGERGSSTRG
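HEK293 cells stably expressing human Npr1 and cGMP GloSensor pGS-40F, loaded 2 h with 2% GloSensor reagent, given compound 30 min at room temperature. Luminescence read before and 20 min after 0.1 nM hNppA.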
* = called active by the depositor; [ ] = another dose, or the depositor's remark. Unless noted, calls follow the shape of the dose curve; as a rule, active = well fitted curve in the direction sought with a large enough effect; inconclusive = small, poorly fitted or top-dose-only effect, or another doubt; inactive = no such curve, though single readings can be large; an effect the other way counts as inactive or inconclusive. Unless noted, % is scaled to controls: 0 for no effect and ±100 for the full control effect; potency is read from the fitted curve at half-maximal effect.

Results for COCCNc1nc(-c2c(C)noc2C)cc2cc(C(C)C)oc12 ?
HEK293 tox: 71µM*; FLuc inh: inactive; HEK293 viab: -13%[87.6 µM]; 3T3 cytotox: inconclusive; SNCA expr inhib: 51%[87.6 µM]; hNpr1 antagonist: 2%[70.6 µM]

Results for CS(=O)(=O)N1CCN2C(=O)N(Cc3cccnc3)C[C@H]2C1 ?
HEK293 tox: -1%[172 µM]; FLuc inh: inactive; HEK293 viab: 0%[87.6 µM]; 3T3 cytotox: inactive; SNCA expr inhib: -9%[87.6 µM]; hNpr1 antagonist: 0%[70.6 µM]

How did Clc1ccc(-c2nnc([C@H]3CCN(Cc4c[nH]c5ccccc45)C3)o2)cc1 do in these assays?
HEK293 tox: inconclusive; FLuc inh: inactive; HEK293 viab: -12%[87.6 µM]; 3T3 cytotox: 112µM*; SNCA expr inhib: 41%[87.6 µM]; hNpr1 antagonist: -28%[70.6 µM]

Results for COCCCNC(=O)N1C[C@@H]2CCCN3CCC[C@@H]([C@H]23)[C@H]1CCCC(=O)Nc1ccccc1 ?
HEK293 tox: -5%; FLuc inh: inactive; HEK293 viab: -1%; 3T3 cytotox: -7%; SNCA expr inhib: -9%; hNpr1 antagonist: 3%

What do the screens show for `Cc1cnc(C(=O)N2CCC(N3C(=O)C(OCC4CC4)C34CCOCC4)CC2)cn1` (stereo not given)?
HEK293 tox: -20%; FLuc inh: inactive; HEK293 viab: -6%; 3T3 cytotox: -11%; SNCA expr inhib: 22%; hNpr1 antagonist: -1%

How did C1CC(COCCc2noc(C3CNC3)n2)CCO1 do in these assays?
HEK293 tox: 7.9µM*; FLuc inh: inactive; HEK293 viab: 4.5µM*; 3T3 cytotox: 13µM*; SNCA expr inhib: inconclusive; hNpr1 antagonist: -26%

How did Cc1ccc(C(=O)NCc2ccnc3[nH]ccc23)cc1 do in these assays?
HEK293 tox: 3%[172 µM]; FLuc inh: inconclusive; HEK293 viab: 17%[87.6 µM]; 3T3 cytotox: -2%[138 µM]; SNCA expr inhib: 46%[87.6 µM]; hNpr1 antagonist: 1%[70.6 µM]

How did COCCc1noc(-c2ccc(N(C)CCc3cnn(C)c3)nc2)n1 do in these assays?
HEK293 tox: 2%; FLuc inh: inactive; HEK293 viab: -3%; 3T3 cytotox: inactive; SNCA expr inhib: 8%; hNpr1 antagonist: 1%

What do the screens show for `CN1C[C@H](O)C[C@H]1c1nnc2n1CCN(C(=O)C1CCC1)CC2`?
HEK293 tox: -17%; FLuc inh: inactive; HEK293 viab: 4%; 3T3 cytotox: -6%; SNCA expr inhib: -12%; hNpr1 antagonist: 2%

How did O=C(NCC(=O)N1CCCCC1)c1ccc(-c2cnc3ccccc3c2)cc1 do in these assays?
HEK293 tox: 45µM*; HEK293 viab: -5%; 3T3 cytotox: inconclusive; SNCA expr inhib: -29%

What do the screens show for `CC(=O)N1CCN(c2ccc(C=O)cc2)C(=O)C1`?
HEK293 tox: 5%[172 µM]; HEK293 viab: 1%[87.6 µM]; 3T3 cytotox: inactive; SNCA expr inhib: 18%[87.6 µM]

What do the screens show for `Cc1c[nH]c(C(=O)N2CCCC(CCc3cccc(C(F)(F)F)c3)C2)c1` (stereo not given)?
HEK293 tox: inconclusive; FLuc inh: inactive; HEK293 viab: -8%; 3T3 cytotox: inconclusive; SNCA expr inhib: -24%; hNpr1 antagonist: -12%

How did O=C(NCCC1=CCCCC1)c1ccc(Cn2ccn3nc4c(c3c2=O)CCCC4)cc1 do in these assays?
HEK293 tox: 40µM*; FLuc inh: inactive; HEK293 viab: -15%; 3T3 cytotox: inconclusive; SNCA expr inhib: 24%; hNpr1 antagonist: -22%

Results for OC[C@@H]1CNC[C@H]1C1CCN(Cc2ccc(Br)cc2F)CC1 ?
HEK293 tox: inconclusive; FLuc inh: inactive; HEK293 viab: 6%[12.5 µM]; 3T3 cytotox: inconclusive; SNCA expr inhib: 11%; hNpr1 antagonist: -8%

What do the screens show for `CCCc1ccc(S(=O)(=O)N2CCN(C3CCN(CCC(C)C)C3=O)CC2)cc1` (stereo not given)?
HEK293 tox: inconclusive; FLuc inh: inactive; HEK293 viab: -6%; 3T3 cytotox: inconclusive; SNCA expr inhib: 0%; hNpr1 antagonist: -22%

How did CC(=O)Nc1cccc(-c2cc3c(ccn3C)c(C(=O)NCc3cccnc3)n2)c1 do in these assays?
HEK293 tox: inconclusive; FLuc inh: inactive; HEK293 viab: -10%[87.6 µM]; 3T3 cytotox: 25µM*; SNCA expr inhib: 29%[87.6 µM]; hNpr1 antagonist: -21%[70.6 µM]

How did Cn1cc(-c2cnc3[nH]cc(CC(=O)N4CCCC4)c3c2)cn1 do in these assays?
HEK293 tox: -29%[172 µM]; FLuc inh: inactive; HEK293 viab: 4%[87.6 µM]; 3T3 cytotox: 32µM*; SNCA expr inhib: inconclusive; hNpr1 antagonist: 9%[70.6 µM]

How did CCN1c2cc(C(=O)Nc3cccc(OC(F)(F)F)c3)ccc2C(=O)N2CCCCC21 (stereo not given) do in these assays?
HEK293 tox: 25µM*; FLuc inh: inactive; HEK293 viab: 18%[12.5 µM]; 3T3 cytotox: inconclusive; SNCA expr inhib: inconclusive; hNpr1 antagonist: -10%

How did Cc1nn(CCC#N)c(C)c1[C@@H]1C=C[C@@H](NC(=O)NCc2ccccc2)C1 do in these assays?
HEK293 tox: -7%[172 µM]; FLuc inh: inactive; HEK293 viab: 0%[87.6 µM]; 3T3 cytotox: -27%[174 µM]; SNCA expr inhib: -16%[87.6 µM]; hNpr1 antagonist: 1%[70.6 µM]

Results for O=C1COc2ccc(Nc3cccc(F)c3)nc2CN1CCOc1ccccc1 ?
HEK293 tox: 89µM*; FLuc inh: inactive; HEK293 viab: -10%[87.6 µM]; 3T3 cytotox: 89µM*; SNCA expr inhib: -26%[87.6 µM]; hNpr1 antagonist: inconclusive

How did COc1ccc(C(=O)Nc2cc(C3CCCC3)nn2C)cc1 do in these assays?
HEK293 tox: 100µM*; HEK293 viab: -15%[87.6 µM]; 3T3 cytotox: inconclusive; SNCA expr inhib: -13%[87.6 µM]

What do the screens show for `Cc1ccc(NC(=O)N2CCCCC2c2noc(COc3ccc(F)cc3)n2)cc1F` (stereo not given)?
HEK293 tox: 45µM*; FLuc inh: inactive; HEK293 viab: -7%; 3T3 cytotox: inconclusive; SNCA expr inhib: 10%; hNpr1 antagonist: -26%

What do the screens show for `COc1ccc(C(=O)NCCn2ccn3nc(-c4cc(C)ccc4C)cc3c2=O)cc1OC`?
HEK293 tox: inconclusive; FLuc inh: inactive; HEK293 viab: -1%; 3T3 cytotox: inconclusive; SNCA expr inhib: 17%; hNpr1 antagonist: -19%

How did C[C@H]1CCCN1C(=O)c1nnc(CNc2ccc(OC(F)(F)F)cc2)n1-c1ccccc1 do in these assays?
HEK293 tox: inconclusive; FLuc inh: inactive; HEK293 viab: -2%; 3T3 cytotox: -22%; SNCA expr inhib: -15%; hNpr1 antagonist: 0%

Screening data as filed in PubChem.
